Test results published in PubChem BioAssay (NCI).
Compounds without any hit were thinned out: in the full panel of roughly 83,000, 20% have a hit.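 Activity criterion: percent growth below 10, measured after cells in 96-well plates were exposed to a single compound concentration for 48 hours.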 Unmarked numbers belong to inactive results. Calls of active or inactive are those of the source.

Key:
Assay in all cases: NCI-60 one-dose screen, 48 h (100 = growth as untreated, 0 = no growth, -100 = all killed)
Settings in all cases: 10 µM unless noted
NCI-H23 lung = system: NCI-H23 lung
NCI-H226 lung = system: NCI-H226 lung
NCI-H322M lung = system: NCI-H322M lung
HOP-62 NSCLC = system: HOP-62 NSCLC
NCI-H460 lung = system: NCI-H460 lung
HOP-92 NSCLC = system: HOP-92 NSCLC
NCI-H522 lung = system: NCI-H522 lung
A549/ATCC NSCLC = system: A549/ATCC NSCLC
786-0 renal = system: 786-0 renal
COLO 205 colon = system: COLO 205 colon

Row | SMILES | growth (NCI-H23 lung) | growth (NCI-H226 lung) | growth (NCI-H322M lung) | growth (HOP-62 NSCLC) | growth (NCI-H460 lung) | growth (HOP-92 NSCLC) | growth (NCI-H522 lung) | growth (A549/ATCC NSCLC) | growth (786-0 renal) | growth (COLO 205 colon)
1 | N#Cc1c(-c2ccc(Cl)cc2)nc(NCCO)[nH]c1=O | 94.3% | 101% | 94.4% | 88.6% | 114% | 92.3% | 95.9% | 93.9% | 101% | 106%
2 | O=C(/C=C/c1cccc2ccccc12)c1ccc(NC(=O)c2ccccc2CN2C(=O)c3ccccc3C2=O)cc1 | 67.3% | 93.4% | 79.7% | 94.2% | 79.9% | 80.2% | 68.4% | 78.6% | 97% | 101%
3 | Nc1ccccc1-c1cc2c(c3c1[nH]c1ccccc13)CCCCC2 | 90.5% | 117% | 99% | 105% | 97.2% | 105% | 84.8% | 95.8% | 89.3% | 101%
4 | C[C@]12CC[C@@H]3c4cc(OC(F)F)c(OS(N)(=O)=O)cc4CC[C@H]3[C@@H]1CC[C@@H]2OS(N)(=O)=O | 36.2% | 93.2% | 65.7% | 44.4% | 15.1% | 57.3% | 45.7% | 43.5% | 67.5% | 116%
5 | Cc1nc2ccccc2c(/C=C/c2ccc(Cl)cc2)c1C(=O)/C=C/c1ccc(C(F)(F)F)cc1 | -33.4% (active) | -54.7% (active) | -43.3% (active) | -62.8% (active) | -75.3% (active) | -82.1% (active) | -14.3% (active) | 10.5% | -85% (active) | -44.2% (active)
6 | Cn1cc(C(=O)c2nc(-c3cn(C)c4ccc(F)cc34)no2)c2cc(F)ccc21 | 92.5% | 89.1% | 84% | 92.2% | 90.7% | 83.6% | 79.3% | 87.5% | 107% | 103%
7 | COc1ccc(CNC(=O)[C@H](O)[C@@H](N)Cc2ccccc2)cc1 | 99.9% | 98.8% | 105% | 119% | 106% | 72.8% | 95.6% | 108% | 97.9% | 114%
8 | Cn1cc(-c2ccc3cc(-c4ccc(CC(=O)Nc5cc(C(C)(C)C)nn5C)cc4)cnc3c2)cn1 | 5.37% (active) | -17% (active) | 21.4% | 15.9% | 9.41% (active) | 21.1% | 10.8% | 17.1% | 21.4% | 16.2%
9 | COc1ccc(-c2csc(NC(=O)N3CCN(c4cc5c(cc4F)c(=O)c(C(=O)O)cn5C4CC4)CC3)n2)cc1 | -2.88% (active) | 18.8% | 7.07% (active) | 20% | 4.13% (active) | -25.6% (active) | -13.9% (active) | 3.2% (active) | 20.7% | 9.52% (active)
10 | COc1cc(C(=O)N/N=C/c2cc3cc(OCc4ccccc4)ccc3nc2OC)cc(OC)c1OC | 90.2% | 78.4% | 98% | 83% | 78.7% | 66.7% | 70.2% | 82.2% | 85.5% | 102%
11 | Cc1nc2nc(SCC(=O)O)[nH]c2c(=O)[nH]1 | 98.8% | 101% | 105% | 96.7% | 104% | 95.3% | 78.6% | 86.6% | 104% | 109%
12 | COc1ccc2c(c1)c(-c1ccc(-c3cn(C)c4ccc(OC)cc34)o1)cn2C | 67.3% | 82.7% | 95.1% | 93.2% | 56.8% | 38% | -19.6% (active) | 66.4% | 83.2% | 16.3%
13 | Cc1cc(=O)[nH]c(=O)n1Cc1cn(-c2c3ccccc3nc3ccccc23)nn1 | 94% | 105% | 105% | 95.6% | 99.3% | 67.6% | -74.3% (active) | 92.3% | 79.4% | 96.1%
14 | Oc1ccc(-c2nc3ccc4[nH]ncc4c3c3c2CCCC3)c2cccnc12 | -7.85% (active) | -2.05% (active) | 11.3% | 5.46% (active) | -21.7% (active) | -16.7% (active) | 15% | -34% (active) | 2.06% (active) | -11.6% (active)
15 | O=C(Nc1nc2ccc(F)cc2s1)c1cccnc1Nc1ccc(Cl)cc1Cl | 7.18% (active) | 52.6% | 3.83% (active) | 63.5% | 5.22% (active) | -6.79% (active) | 31.8% | 17% | 45.8% | 2.35% (active)
16 | C=CCc1cc(C)ccc1NC(C(=O)NCC(=O)OC)c1ccccc1 (stereo not given) | 93.7% | 95.1% | 95.3% | 85.5% | 116% | 103% | 96.4% | 93% | 94.1% | 100%
17 | CCCCNC(=O)Oc1ccc(/C(=C(\C)c2ccc(Cl)cc2)c2ccc(OCCN(CC)CC)cc2)cc1 | 85.6% | 103% | 87.9% | 74.3% | 72.6% | 67.2% | 98.4% | 61.6% | 59.2% | 63.3%
18 | COc1nc2ccccc2cc1-c1nc2c(cnn2-c2ccccc2)c(=O)[nH]1 | 46.2% | 73.3% | 82.1% | 44.2% | 24.4% | 64.6% | 21.6% | 50.2% | 61.9% | 32.6%
19 | Brc1c[n+](Cc2ccc3ccccc3c2)cn1Cc1ccc2ccccc2c1 | 9.7% (active) | 34.4% | 73.8% | 48% | 20.1% | -24% (active) | 13.3% | 70% | 44.3% | -49.6% (active)
20 | Cc1ccc(C(=O)NCCNc2nccc(-c3c(-c4cccc(F)c4)nc4sccn34)n2)cc1 | 70.5% | 36.4% | 64.8% | 86.1% | 34.8% | 74.8% | 72.2% | 31.2% | 60.8% | 27.6%
21 | COc1cc2cc(Oc3ccc(NC(=O)Nc4cc(C(F)(F)F)cc(C(F)(F)F)c4)cc3)c(C)nc2cc1OCCN1CCOCC1 | 7.96% (active) | 40.2% | 49.5% | 28.8% | 9.99% (active) | -14.2% (active) | 15% | 11.8% | 30.9% | -22.9% (active)
22 | Cc1cc(=O)oc2cc(OC(=O)N3CCN(C)CC3)ccc12 | 99.6% | 101% | 105% | 104% | 107% | 103% | 98.9% | 103% | 108% | 116%
23 | O=c1c2cc(F)cc(Cl)c2sc2c(NCCCNCCO)nc3ccccc3c12 | 89.9% | 106% | 89.8% | 90.1% | 10.3% | 65.6% | 92.4% | 83.7% | 81.7% | 73.5%
24 | OC(c1ccccc1)C(NC(Cc1ccccc1)c1ccccc1)c1ccccc1 (stereo not given) | 81.8% | 82.1% | 93.2% | 88% | 91.7% | 65.3% | 67.1% | 73.3% | 81.4% | 101%
25 | O=c1cc(SCc2ccccc2)nc[nH]1 | 108% | 104% | 105% | 91.1% | 112% | 100% | 116% | 103% | 95% | 133%
